Data on 24 compounds can be found in the supplement of paper PMC7411640.

Where a name gives a salt, the structure may show the parent alone.

The assay relates to MDA-MB-468. Kind of assay: phospho-S6 immunofluorescence (DAPI-normalised), per-plate z-score; higher = higher phospho-S6 signal (less pathway suppression). The conditions noted are these: 24 h. As to the method: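 GPCR-targeted compound library (MedChemExpress HY-L006) tested on MDA-MB-468 PTEN-null TNBC cells in 384-well plates at 0.1, 1 or 10 uM, combined with vehicle, GDC0941 450 nM or lapatinib 1 uM, for 24 h. Phospho-S6 (S240/244) immunofluorescence normalised to DAPI and expressed as a per-plate z-score; values are the mean of biological triplicates.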

For `C[C@H](CCC(=O)O)[C@H]1CC[C@H]2[C@@H]3CC[C@@H]4C[C@H](O)CC[C@]4(C)[C@H]3C[C@H](O)[C@]12C` [Deoxycholic acid] (compound 10 µM), the “phospho-S6 immunofluorescence (z-score)” value by setting is: (co-treatment: GDC0941 450 nM) 0.02; (co-treatment: lapatinib 1 uM) 0.6; (co-treatment: vehicle) -0.17.

Turning to `CCCc1nc2c(C)cc(-c3nc4ccccc4n3C)cc2n1Cc1ccc(-c2ccccc2C(=O)O)cc1` [Telmisartan] (compound 10 µM), the “phospho-S6 immunofluorescence (z-score)” value reads like this: (co-treatment: GDC0941 450 nM) 0.54; (co-treatment: lapatinib 1 uM) 1.6; (co-treatment: vehicle) 0.35.

Take `C[N+]1(C)[C@@H]2C[C@@H](OC(=O)C(O)(c3cccs3)c3cccs3)C[C@H]1[C@@H]1O[C@@H]12` [Tiotropium (Bromide)] (compound 10 µM): the “phospho-S6 immunofluorescence (z-score)” value runs as follows: (co-treatment: GDC0941 450 nM) -0.58; (co-treatment: lapatinib 1 uM) 0.42; (co-treatment: vehicle) -0.69.

Regarding `CC(=O)N[C@H](Cc1ccc2ccccc2c1)C(=O)N[C@H](Cc1ccc(Cl)cc1)C(=O)N[C@H](Cc1cccnc1)C(=O)N[C@@H](CO)C(=O)N(C)[C@@H](Cc1ccc(O)cc1)C(=O)N[C@H](CC(N)=O)C(=O)N[C@@H](CC(C)C)C(=O)N[C@@H](CCCCNC(C)C)C(=O)N1CCC[C@H]1C(=O)N[C@H](C)C(N)=O` [Abarelix] (compound 10 µM), the “phospho-S6 immunofluorescence (z-score)” value is 0.77 (co-treatment: GDC0941 450 nM), 0.65 (co-treatment: lapatinib 1 uM) and -0.38 (co-treatment: vehicle).

Take `CS(=O)(=O)c1cc(F)cc2c3c(n(Cc4ccc(Cl)cc4)c12)[C@@H](CC(=O)O)CC3` [Laropiprant] (compound 10 µM): the “phospho-S6 immunofluorescence (z-score)” value reads like this: (co-treatment: GDC0941 450 nM) 0.48; (co-treatment: lapatinib 1 uM) 0.81; (co-treatment: vehicle) 0.75.

With `CNC[C@H](O)c1cccc(O)c1` [(R)-(-)-Phenylephrine (hydrochloride)] (compound 10 µM), the “phospho-S6 immunofluorescence (z-score)” value by setting is: (co-treatment: GDC0941 450 nM) 0.67; (co-treatment: lapatinib 1 uM) 1.18; (co-treatment: vehicle) 1.13.

`CC(C)NCC(O)c1ccc(O)c(O)c1` (configuration not stated) [Isoprenaline (hydrochloride)] (compound 10 µM): the “phospho-S6 immunofluorescence (z-score)” value (co-treatment: GDC0941 450 nM) amounted to 0.63, the “phospho-S6 immunofluorescence (z-score)” value (co-treatment: lapatinib 1 uM) came out at 2.74 and the “phospho-S6 immunofluorescence (z-score)” value (co-treatment: vehicle) was found to be 1.65.

In the case of `CCN(CC)CCCC(C)Nc1nc(C)cc(Nc2ccc3nc(C)cc(N)c3c2)n1` (configuration not stated) (compound 10 µM), the “phospho-S6 immunofluorescence (z-score)” value is, setting by setting: (co-treatment: GDC0941 450 nM) 0.95; (co-treatment: lapatinib 1 uM) 1.82; (co-treatment: vehicle) 0.49.

Turning to `CN(C)C(=O)N[C@H]1CC[C@H](CCN2CCN(c3cccc(Cl)c3Cl)CC2)CC1` [Cariprazine (hydrochloride)] (compound 10 µM), the “phospho-S6 immunofluorescence (z-score)” value (co-treatment: GDC0941 450 nM) came out at 0.26, the “phospho-S6 immunofluorescence (z-score)” value (co-treatment: lapatinib 1 uM) is -1.23 and the “phospho-S6 immunofluorescence (z-score)” value (co-treatment: vehicle) was found to be 1.3.

With `COc1cc(C(=O)NCc2ccc(OCCN(C)C)cc2)cc(OC)c1OC` [Trimethobenzamide hydrochloride] (compound 10 µM), the “phospho-S6 immunofluorescence (z-score)” value reads like this: (co-treatment: GDC0941 450 nM) 0.29; (co-treatment: lapatinib 1 uM) 1.09; (co-treatment: vehicle) 0.51.

For the compound `O=C(O[C@H]1CN2CCC1CC2)N1CCc2ccccc2[C@@H]1c1ccccc1` [Solifenacin (hydrochloride)] (compound 10 µM), the “phospho-S6 immunofluorescence (z-score)” value by setting is: (co-treatment: GDC0941 450 nM) 0.75; (co-treatment: lapatinib 1 uM) 1.12; (co-treatment: vehicle) -1.36.

For the compound `CC#C[C@]1(O)CC[C@H]2[C@@H]3CCC4=CC(=O)CCC4=C3[C@@H](c3ccc(N(C)C)cc3)C[C@@]21C` [Mifepristone] (compound 10 µM), the “phospho-S6 immunofluorescence (z-score)” value was -2.47 (co-treatment: GDC0941 450 nM), 1.14 (co-treatment: lapatinib 1 uM) and -0.01 (co-treatment: vehicle).

For `O=c1[nH]c2ccccc2n1CCN1CCN(c2cccc(C(F)(F)F)c2)CC1` [Flibanserin] (compound 10 µM), the “phospho-S6 immunofluorescence (z-score)” value (co-treatment: GDC0941 450 nM) is -0.19, the “phospho-S6 immunofluorescence (z-score)” value (co-treatment: lapatinib 1 uM) is -0.04 and the “phospho-S6 immunofluorescence (z-score)” value (co-treatment: vehicle) is 0.48.

In the case of `COc1ccccc1N1CCN(CCCCN2C(=O)c3ccccc3C2=O)CC1` [NAN-190 (hydrobromide)] (compound 10 µM), the “phospho-S6 immunofluorescence (z-score)” value runs as follows: (co-treatment: GDC0941 450 nM) 0.76; (co-treatment: lapatinib 1 uM) -0.29; (co-treatment: vehicle) 0.19.

Take `CN1CCC(=C2c3ccccc3CC(=O)c3sccc32)CC1` [Ketotifen (fumarate)] (compound 10 µM): the “phospho-S6 immunofluorescence (z-score)” value reads like this: (co-treatment: GDC0941 450 nM) 0.55; (co-treatment: lapatinib 1 uM) -0.44; (co-treatment: vehicle) 0.26.

Take `O=C1Cc2cc(CCN3CCN(c4nsc5ccccc45)CC3)c(Cl)cc2N1` [Ziprasidone (hydrochloride monohydrate)] (compound 10 µM): the “phospho-S6 immunofluorescence (z-score)” value (co-treatment: GDC0941 450 nM) is -5.1, the “phospho-S6 immunofluorescence (z-score)” value (co-treatment: lapatinib 1 uM) was -9.79 and the “phospho-S6 immunofluorescence (z-score)” value (co-treatment: vehicle) was -5.97.

As to `Cc1ccc(S(=O)(=O)N2CCCC2c2ccc(F)cc2)cc1` (configuration not stated) (compound 10 µM), the “phospho-S6 immunofluorescence (z-score)” value runs as follows: (co-treatment: GDC0941 450 nM) -2.47; (co-treatment: lapatinib 1 uM) 0.46; (co-treatment: vehicle) -1.81.

With `OCCOCCN1CCN(Cc2cccc(Oc3ccccc3)c2)CC1` (compound 10 µM), the “phospho-S6 immunofluorescence (z-score)” value (co-treatment: GDC0941 450 nM) was -0.36, the “phospho-S6 immunofluorescence (z-score)” value (co-treatment: lapatinib 1 uM) worked out at 0.35 and the “phospho-S6 immunofluorescence (z-score)” value (co-treatment: vehicle) is -1.04.

`C[C@H](N)[C@H](O)c1cccc(O)c1` [Metaraminol (tartrate)] (compound 10 µM): the “phospho-S6 immunofluorescence (z-score)” value was determined as 0.64 (co-treatment: GDC0941 450 nM), 0.89 (co-treatment: lapatinib 1 uM) and 0.73 (co-treatment: vehicle).

Turning to `OC(CNCC(O)C1CCc2cc(F)ccc2O1)C1CCc2cc(F)ccc2O1` (configuration not stated) [Nebivolol (hydrochloride)] (compound 10 µM), the “phospho-S6 immunofluorescence (z-score)” value was -2.5 (co-treatment: GDC0941 450 nM), -3.76 (co-treatment: lapatinib 1 uM) and -2.22 (co-treatment: vehicle).

Consider `COc1ccc(CNC(=O)c2sc3nc(C)cc(C)c3c2N)cc1` (compound 10 µM), for which the “phospho-S6 immunofluorescence (z-score)” value was -1.98 (co-treatment: GDC0941 450 nM), 1.66 (co-treatment: lapatinib 1 uM) and 0.34 (co-treatment: vehicle).

Regarding `COCCc1ccc(OCC(O)CNC(C)C)cc1` (configuration not stated) [Metoprolol (Succinate)] (compound 10 µM), the “phospho-S6 immunofluorescence (z-score)” value (co-treatment: GDC0941 450 nM) stood at 0.44, the “phospho-S6 immunofluorescence (z-score)” value (co-treatment: lapatinib 1 uM) is -0.38 and the “phospho-S6 immunofluorescence (z-score)” value (co-treatment: vehicle) came out at 1.15.

`c1ccc(CC2=NCCN2)cc1` [Tolazoline (hydrochloride)] (compound 10 µM): the “phospho-S6 immunofluorescence (z-score)” value is, setting by setting: (co-treatment: GDC0941 450 nM) 1.08; (co-treatment: lapatinib 1 uM) 0.41; (co-treatment: vehicle) 0.92.

`CCN(CC)CC#CCOC(=O)C(O)(c1ccccc1)C1CCCCC1` (configuration not stated) [Oxybutynin] (compound 10 µM): the “phospho-S6 immunofluorescence (z-score)” value runs as follows: (co-treatment: GDC0941 450 nM) -0.77; (co-treatment: lapatinib 1 uM) 0.75; (co-treatment: vehicle) -0.04.
